MazEF act = increases E. coli MazEF RNase cleavage of RNA; FAM/BHQ RNA-DNA oligo cleavage fluorescence, 5 h; activation, % at 20 µM; hit rate 0.32% among 350,000; P0AE70; in the data active means activation above about 50%
Target sequence (P0AE70 whole entry, looked up): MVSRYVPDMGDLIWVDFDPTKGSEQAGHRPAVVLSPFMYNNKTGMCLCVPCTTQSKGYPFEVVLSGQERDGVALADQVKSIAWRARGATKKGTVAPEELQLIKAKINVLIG
BJeLR viability = kills HRASV12-expressing BJeLR cells. BJeLR (HRASV12) viability, CellTiter-Glo ATP luminescence, 48 h. inhibition, % (concentration not given with the values). hit rate 0.17% among 300,000; in the data active means inhibition above about 50%
PfHsp40 rescue = compounds rescuing yeast from Plasmodium falciparum HSP40 toxicity; S. cerevisiae expressing PfHsp40, growth rescue, ATP luminescence; growth rescue, % at 12.5 µM; hit rate 0.68% among 340,000; in the data active means growth rescue above about 28%, passing the limit was not always enough;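 further: yeast W303a lacking pdr1 and pdr3 grown in galactose medium; growth measured after three days at 30 °C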
PrP 5UTR inh = suppresses PrP 5' UTR mRNA reporter expression | hit rate 0.35% among 340,000 | inhibition, % (concentration not given with the values) | cell-based PrP 5' UTR mRNA reporter, plate reader | AID 488862; in the data active means inhibition above about 52%
DUSP3 inh = DUSP3 (human) phosphatase inhibition. hit rate 0.52% among 290,000. recombinant VHR phosphatase, pNPP absorbance. inhibition, % at 13.3 µM. P51452; in the data active means inhibition above about 50%
Target sequence (P51452 whole entry, looked up): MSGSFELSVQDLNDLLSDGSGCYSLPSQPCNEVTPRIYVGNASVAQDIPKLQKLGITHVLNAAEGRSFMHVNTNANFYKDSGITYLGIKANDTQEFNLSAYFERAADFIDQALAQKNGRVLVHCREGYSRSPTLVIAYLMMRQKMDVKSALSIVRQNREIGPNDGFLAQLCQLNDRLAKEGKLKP
PrPC TRFRET = cell surface PrPC inhibition, primary TR-FRET screen; P04156; TR-FRET read-out; inhibition, % at 13.8 µM; hit rate 0.43% among 370,000; AID 720596; in the data active means inhibition above about 24%
Each line names hits and unclear results; the compound was inactive in the other large screens. An excerpt weighted towards active compounds, which were near 2.1% of everything screened.

CCC(C)[C@H](NC(=O)N1CC(=O)Nc2ccccc21)C(=O)N[C@H](C(=O)O)c1ccccc1 (stereo partly drawn)	none
COC(=O)[C@]12CCCCC=C1N(Cc1ccco1)C(=O)[C@H](CC(=O)N1CCN(C(=O)C3CC3)CC1)C2	none (no result: MazEF act, BJeLR viability, PfHsp40 rescue, PrP 5UTR inh, DUSP3 inh)
CCOc1ccc(N=C/C=C/c2ccccc2)c(O)c1	none
C=CCOc1nc2c(c(=O)n(C)c(=O)n2C)n1Cc1ccc(Cl)cc1	DUSP3 inh 55
O=C(O)c1cccc(NN=C2c3ccccc3-c3ccccc32)c1	PfHsp40 rescue 269
Cc1cc(-c2ccc(N3CCOCC3)cc2)nc2ccccc12	none
O=c1cc(CO)oc(C(Nc2ccccn2)c2ccc(F)cc2)c1O (stereo not drawn)	none
Cc1oc2ccc(O)cc2c1C(=O)c1ccc(F)cc1	none (no result: PfHsp40 rescue, PrP 5UTR inh, DUSP3 inh)
O=C(OC12CCCN(C1)/C(=C/c1ccc(Cl)cc1)C2)c1ccco1 (stereo not drawn)	none (no result: MazEF act, BJeLR viability, PfHsp40 rescue, PrP 5UTR inh, DUSP3 inh)
COc1ccc(CN(C)CC(=O)Nc2ccccc2C(F)(F)F)c(OC)c1	none
CN[C@H]1C[C@H]2c3[nH]c4cccc(-c5cccc(F)c5)c4c3CCN2C(=O)[C@H]1[C@H](C)O	none (no result: MazEF act, BJeLR viability, PfHsp40 rescue, PrP 5UTR inh, DUSP3 inh)
Oc1ccc(C[C@@H]2CNC(=S)N2CCc2cc(C(F)(F)F)cc(C(F)(F)F)c2)cc1	none
COc1ccc(OCC(=O)NCCCNC(=O)COc2ccc(OC)cc2)cc1	none (no result: BJeLR viability, DUSP3 inh)
CC(=O)Nc1ccc(NC(=O)CCc2nc3ccccc3c(=O)[nH]2)cc1	none
Cc1cc(NC(=O)CC(C)C)c(=O)n(Cc2c(F)cccc2Cl)c1	DUSP3 inh 54
O=C(CNC(=O)COc1ccccc1)NCc1cccnc1	none
O=C(Nc1ccc(F)cc1)Nc1ccc(N2CCCC2)c(S(=O)(=O)Nc2ccccc2Cl)c1	MazEF act 53
CCNC(=S)N/N=C(\C)c1ccc2ccccc2c1OC(F)F	PfHsp40 rescue 62
Cc1ccc(O)c(C(=O)c2cnc3c(c2)CN(C)C(=O)N3)c1	none
O=C(Nc1nc2ccccc2[nH]1)c1ccc(OC(F)F)cc1	none
COc1ccc(Cl)cc1C(Nc1cccnc1)c1ccc2cccnc2c1O (stereo not drawn)	PfHsp40 rescue 88.8
CCc1c(C2(O)CCCCC2)[nH]c2cc(C(F)(F)F)ccc12	PfHsp40 rescue 299 (no result: PrPC TRFRET)
O=C(COc1ccc(Br)cc1)NCCCNC(=O)c1ccncc1	none
C(=N\n1c2ccccc2c2ccccc21)/c1ccccc1	none
CCOc1ccc(NC(=S)NC(=O)c2cccnc2)c([N+](=O)[O-])c1	none
CC(=O)c1ccc(OCc2cc(C(=O)NC(C)CCn3cccn3)no2)cc1 (stereo not drawn)	none
COc1ccc(-c2cc(=O)oc3c(C)c(OC(C)C(C)=O)ccc23)cc1 (stereo not drawn)	none
c1ccc2c(c1)c1c(c3ccccc32)CN2CCCC2C1 (stereo not drawn)	PfHsp40 rescue 76.3 (no result: BJeLR viability, DUSP3 inh)
Cc1cccc2cc(C#N)c(SCC(=O)Nc3ccccc3N3CCOCC3)nc12	none
CC1=NNC(=O)/C1=C\c1cn(-c2ccccc2)nc1-c1cccs1	BJeLR viability 56
O=C(CN(CCc1ccccc1)S(=O)(=O)c1ccc(Cl)s1)N1CCOCC1	none (no result: MazEF act, BJeLR viability, PfHsp40 rescue, PrP 5UTR inh, DUSP3 inh)
COc1ccc(NC(=S)NC(=O)c2ccccc2)cn1	none
CN(Cc1cccc(F)c1)C(=O)c1ccc(S(=O)(=O)N2CCCCCC2)cc1	none (no result: BJeLR viability, DUSP3 inh)
Cn1c(-c2ccc(C#N)cc2)c(C#Cc2ccccc2)c2ccccc21	none (no result: BJeLR viability, DUSP3 inh)
CCCCCN(C(=O)CCC(=O)OCc1ccccc1C(F)(F)F)c1c(N)n(CCCC)c(=O)[nH]c1=O	none
COc1cccc(NCc2cc(=O)oc3cc(C)c(O)cc23)c1	DUSP3 inh 52 (no result: PfHsp40 rescue)
O=C(CN1C(=O)CCSc2ccccc21)Nc1ccc(F)cc1F	none (no result: MazEF act, BJeLR viability, PfHsp40 rescue, PrP 5UTR inh, DUSP3 inh)
CCOC(=O)C1=C(COC(=O)c2ncc(Cl)c(Cl)c2Cl)NC(=O)NC1C (stereo not drawn)	none (no result: DUSP3 inh)
Cc1ccc(C2=NN(C(=O)CCl)C(c3ccco3)C2)o1 (stereo not drawn)	BJeLR viability 86.6
COc1ccc(/C=C/c2cc(C(=O)O)c3ccccc3n2)cc1	PrP 5UTR inh 71
C=C1C(=O)O[C@H]2C[C@H]1[C@@H](OC(C)=O)C/C(C)=C/CC/C(C)=C\CC[C@]2(C)O	PrPC TRFRET 38 (no result: BJeLR viability, DUSP3 inh)
Cc1cc(NCc2ccccc2)n2ncc(-c3ccccc3)c2n1	DUSP3 inh 54.7
Cc1ccc2cc(C3C(C#N)=C(N)Oc4c3ccc3cccnc43)c(=O)[nH]c2c1 (stereo not drawn)	none (no result: PrPC TRFRET)
CCOC(=O)C1=c2s/c(=C\c3cccnc3)c(=O)n2C(N)=C(C(=O)OC)C1c1cccnc1 (stereo not drawn)	DUSP3 inh 52
COc1ccc(NC(=O)CCNS(=O)(=O)c2ccc3[nH]c(=O)oc3c2)cc1Cl	none
COc1ccc2[nH]c3c(c2c1)CCN1C(=O)N([C@@H](C)C(=O)NCCc2ccc(F)cc2)C(=O)[C@]31C	PfHsp40 rescue 58
Cc1ccc(CS(=O)(=O)CCC(=O)NCCCN2CCCC2)cc1	DUSP3 inh 51
Cc1[nH]c(C)c(S(=O)(=O)N2CCCCC2C)c1C(=O)N1CCCC1 (stereo not drawn)	DUSP3 inh 56
COC(=O)c1ccc([C@H](NC(=O)c2ccco2)[C@]2(C)C[C@H]2C2CCCCC2)cc1	PfHsp40 rescue 67.9 (no result: DUSP3 inh)
CCOC(=O)[C@@]12CCC3=C1N(CCC3)C(=O)[C@H](CC(=O)NCc1cccc3ccccc13)C2	none (no result: MazEF act, BJeLR viability, PfHsp40 rescue, PrP 5UTR inh, DUSP3 inh)
OC(c1ccc(OCc2ccccc2)cc1)c1nnc(-c2ccccc2)o1 (stereo not drawn)	MazEF act 96
COc1ccc(-c2csc3nc(C(C)(C)C)oc(=O)c23)cc1OC	none
COc1ccc(-c2csc3nc(-c4ccc(C)cc4)oc(=O)c23)cc1OC	DUSP3 inh 92
COc1ccc(N(C)S(=O)(=O)c2ccc(Cl)c(C(=O)NNC(=O)c3ccccc3O)c2)cc1	PfHsp40 rescue 248 (no result: BJeLR viability, DUSP3 inh)
N#Cc1ccc(-c2cccs2)nc1SCc1cccnc1	BJeLR viability 51 (no result: PfHsp40 rescue, PrP 5UTR inh)
CC(C)c1ccc(CCNC(=O)CCNC(=O)c2ccc(Br)cc2)cc1	none
O=C(N/N=C/c1cccc(OC(=O)c2ccc3c(c2)OCO3)c1)c1cncc(Br)c1	none
Cc1ccc(C(=O)CC(=O)c2cccc(F)c2)c(O)c1	PfHsp40 rescue 396
CCC1=NNc2cccc3c(OC)ccc1c23	DUSP3 inh 54.0 (no result: MazEF act, PfHsp40 rescue, PrP 5UTR inh, PrPC TRFRET)
Cc1cccc(C)c1Nc1nnc(SCC(=O)NC(=O)c2cccn2C)s1	DUSP3 inh 51
COC(=O)[C@]12CCCCC=C1N(Cc1ccco1)C(=O)[C@H](CC(=O)NCc1cccc3ccccc13)C2	none (no result: MazEF act, BJeLR viability, PfHsp40 rescue, PrP 5UTR inh, DUSP3 inh)

Compound activity as filed in PubChem.
